Bioassay records as filed in PubChem BioAssay.
Rows were chosen to be rich in hits. Some 3.5% of all compounds tested hit in one or more screens of this group.
FBW7 activator: FBW7 E3 ligase activators, primary screen, biochemical, AlphaScreen, human; normalized activity (activation), % at 26.1 µM; actives 0.13% (n = 650,000); AID 1259310, 2017; AlphaScreen FBW7–phospho-cyclin E peptide binding, activator screen; F-box/WD repeat-containing protein 7 (Homo sapiens), Q969H0; in the data active = normalized activity above about 1.9%;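 note: purified mutant Fbw7 with reduced substrate affinity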
MITF primary: MITF inhibitors, primary screen, biochemical, AlphaScreen, human; actives 0.91% (n = 650,000); inhibition, % at 2.6 µM; AID 1259374, 2018; AlphaScreen MITF homodimerization, bead proximity signal; Microphthalmia-associated transcription factor (Homo sapiens), O75030; in the data active = inhibition above about 50%;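 note: 0% = vehicle wells with protein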
Target sequence (O75030 whole entry, looked up): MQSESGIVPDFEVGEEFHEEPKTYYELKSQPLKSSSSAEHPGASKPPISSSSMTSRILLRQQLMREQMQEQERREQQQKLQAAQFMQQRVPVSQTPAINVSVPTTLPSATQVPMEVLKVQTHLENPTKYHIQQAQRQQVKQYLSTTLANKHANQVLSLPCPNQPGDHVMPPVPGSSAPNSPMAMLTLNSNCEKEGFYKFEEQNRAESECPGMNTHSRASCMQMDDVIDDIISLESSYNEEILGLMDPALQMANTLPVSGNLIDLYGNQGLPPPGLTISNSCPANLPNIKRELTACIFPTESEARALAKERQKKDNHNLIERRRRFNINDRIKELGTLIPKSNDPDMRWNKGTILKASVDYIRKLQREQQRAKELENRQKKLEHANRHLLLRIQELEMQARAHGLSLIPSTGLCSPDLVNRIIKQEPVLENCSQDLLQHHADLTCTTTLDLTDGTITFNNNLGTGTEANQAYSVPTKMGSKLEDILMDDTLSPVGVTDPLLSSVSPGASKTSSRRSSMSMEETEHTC
TEAD-YAP inh: TEAD-YAP interaction inhibition, primary screen, TEAD-YAP interaction inhibitor project, luminescence, HEK-TIYL cells; TEAD-Gal4/YAP UAS-luciferase luminescence; inhibition, % at 9.12 µM; actives 1.4% (n = 640,000); AID 1259422, 2018; in the data active = inhibition above about 32%;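 note: 0% = median of test compound wells and 100% = reference inhibitor wells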
GPR151 ag: activators of human GPR151, primary screen, cell-based, PathHunter beta-arrestin, luminescence | PathHunter beta-arrestin GPR151 cells | activation, % at 11.2 µM | actives 1% (n = 650,000) | AID 1508602, 2020; in the data active = activation above about 4.9%;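 note: 0% = median of compound wells and 100% = cells with positive control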
MITF confirm: MITF inhibitors, retest of hits, confirmation, biochemical, AlphaScreen, triplicate; shares compounds with MITF primary; AlphaScreen MITF homodimerization, biotin/His-MITF beads; inhibition, % at 2.6 µM; actives 16% (n = 4,700); AID 1259372, 2018;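 active = inhibition above a cutoff derived from the DMSO control wells, cut at about 28% in these data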;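 note: 0% = MITF dimer wells with DMSO only; inhibitors lower the bead chemiluminescence by keeping MITF from dimerizing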
AS interf DR: AlphaScreen optical interference compounds, dose response, counter-screen, biochemical, HTS. actives 6% (n = 480). AlphaScreen optical interference counterscreen, cell-free. IC50, µM. shares compounds with MITF primary. AID 1259373, 2018; call rule not given here
AS interf ctr: AlphaScreen optical interference compounds, counter-screen for MITF inhibitor project, biochemical, triplicate; shares compounds with MITF primary; inhibition, % at 2.6 µM; LysRS AlphaScreen counterscreen, signal interference; actives 7.6% (n = 4,700);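 active = inhibition above a cutoff derived from the DMSO control wells, cut at about 30% in these data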
Active calls of the source: *; . = no result given.

SMILES	FBW7 activator	MITF primary	TEAD-YAP inh	GPR151 ag	MITF confirm	AS interf ctr	others
CC(=O)CN1C(=O)C(=O)c2cc(Br)ccc21	0	24	10	0	.	.
O=C(Cc1cccc2ccccc12)Nc1nnc(-c2ccncc2)o1	0	71*	2	0	52*	98*
c1coc(CN2CCC(N3CCOCC3)CC2)c1	1	60*	12	1	13	16
O=C(COc1ccc(Cl)cc1)NNC(=O)c1ccc(=O)[nH]c1	0	68*	-1	0	-9	-7
CCNCc1cc(Br)ccc1OC	0	14	9	1	.	.
CCP(=Nc1cc([N+](=O)[O-])ccc1OC)(c1c(C)nn(-c2ccccc2)c1C)N(C)C (stereo unspecified)	0	-14	0	0	.	.
CC1(C2CC2)NC(=O)N(CC(=O)Nc2ccc(S(=O)(=O)N3CCCCC3)cc2)C1=O (stereo unspecified)	1	62*	0	-1	5	11
CCOc1cccc(C=NCCc2cccs2)c1O	0	6	-3	0	.	.
COc1ccc(C)cc1NC(=O)c1sc2ncnc(N3CCCCC3C)c2c1C (stereo unspecified)	0	-3	2	-1	.	.
Cc1ccc(Cn2c(=N)n(CC(O)COc3ccc(Cl)cc3)c3ccccc32)cc1 (stereo unspecified)	0	64*	3	2	11	4
Cc1c(C#N)c(O)n(CCCO)c(=O)c1N=Nc1c(C)n(C)n(-c2ccccc2)c1=O	-1	84*	15	1	23	100*
CN1CCN(c2cc(-c3ccccc3)nc(-c3ccccn3)n2)CC1	0	-5	2	0	.	.
Cc1ccc(CN2CCCC(C(=O)N3CCCCCC3)C2)cc1 (stereo unspecified)	0	64*	0	0	-6	-6
CCOC(=O)C1(CCc2ccccc2)CCN(C(=O)c2ccc(COC)o2)CC1	0	1	-15	0	.	.
Cc1cc(C)n2nc(N)c(N)c2n1	0	62*	-13	0	29*	1	AS interf DR=>12
Brc1csc(CN2CCN(Cc3ccc4c(c3)OCO4)CC2)c1	1	62*	0	0	10	13
O=C(c1ccncc1)N1CCN(Cc2cccc3ccccc23)CC1	0	67*	-5	0	-3	4
COc1ccccc1CN1CCC(N2CC(C)OC(C)C2)CC1 (stereo unspecified)	0	52*	10	0	-13	-5
Cc1sc(NC(=O)CSc2nnnn2-c2ccccc2)nc1-c1ccccc1	0	5	9	0	.	.
COc1ccccc1CN1CCN(C2CCCCC2)CC1	0	70*	-1	-1	-5	-4
C=CCN(c1ccccc1)S(=O)(=O)c1ccc2[nH]cc(C(=O)O)c(=O)c2c1	0	57*	6	0	12	-4
CC1CCN(C(=O)CSc2cn(Cc3ccccc3Cl)c3ccccc23)CC1	0	1	2	-1	.	.
CCCCCCN(CCCCCC)CC(=O)Nc1c(C)c(CC)nc2ccccc12	0	69*	9	1	7	6
COc1cccc(OC)c1C(=O)N1CCN(Cc2ccccc2[N+](=O)[O-])CC1	0	56*	-8	0	-1	-6
CC(C(=O)Nc1ccc(C#N)cc1)N1CCN(S(=O)(=O)c2ccccc2F)CC1 (stereo unspecified)	0	85*	-1	0	11	5
SMILES	FBW7 activator	MITF primary	TEAD-YAP inh	GPR151 ag	MITF confirm	AS interf ctr	others
CCOc1ccc(/C=N/Nc2snc(SC)c2C#N)cc1	0	8	-9	1	.	.
CC(C)Oc1ccc(Br)cc1C(=O)N/N=C/c1ccc(O)cc1	0	-3	3	0	.	.
Fc1ccc(C2CCN(Cc3ccncc3)CC2)cc1	0	60*	17	0	0	13
Cc1ccc(C)c(NCC(O)CN2c3ccccc3Sc3ccccc32)c1 (stereo unspecified)	0	73*	6	0	1	3
Clc1ccccc1CN1CCN(Cc2ccco2)CC1	0	69*	-20	1	16	16
CCN1CCN(CCOc2ccc(OCc3ccccc3)cc2)CC1	0	69*	-32	1	9	14
CNC(=O)C(=O)c1c(C)n(C)c2ccccc12	0	-1	6	0	.	.
CCN1CCN(CCOCCOc2ccc(F)cc2)CC1	0	70*	8	0	32*	10	AS interf DR=>6.5
CCOc1cc(CN2CCN(Cc3cc(OC)c(OC)c(OC)c3)CC2)ccc1OC	0	71*	-8	2	-17	0
O=c1c2cn[nH]c2nc(SCc2cccc([N+](=O)[O-])c2)n1-c1ccc(Cl)cc1	1	9	-4	-1	.	.
CN(c1cccc(NS(=O)(=O)c2ccc3ccccc3c2)c1)S(C)(=O)=O	0	0	5	0	.	.
COc1ccc(CN2CCN(C3CCCC3)CC2)c(OC)c1	0	66*	-6	-1	15	10
Nc1cccc(-c2cnc3ccc(NC4CCOCC4)nn23)c1	0	4	4	0	.	.
O=C(COc1ccccc1F)Nc1nccs1	0	6	-1	-8	.	.
COc1ccc(NC(=O)c2nn(-c3ccccc3OC)c(=O)c3ccccc23)cc1OC	0	18	-2	1	.	.
Cc1ccc(CN(CC(=O)O)S(=O)(=O)c2ccc(Cl)cc2)cc1	0	-11	-7	1	.	.
COc1cccc(C(=O)N[C@H]2C[C@H]3C(=O)N[C@H](CO)C(=O)N3C2)c1	0	-10	-2	0	.	.
O=C(NCc1cccnc1)C(=O)NCc1cccnc1	0	72*	6	3	5	13
CCN(CC)S(=O)(=O)c1cccc(C(=O)Nc2ccc(I)cc2)c1	0	3	4	2	.	.
Cc1ccc(C(=O)Nc2ccc([N+](=O)[O-])cn2)o1	0	80*	-32	-4	69*	-9	AS interf DR=>6.5
